Here are results for nine molecules from PubChem BioAssay.

Active and inactive are the calls of the source.

In experiment [1] the test system is Wnt5a (protein binding on small-molecule microarray). As to the kind of experiment: small molecules binding Wnt5a protein – biophysical, small-molecule microarray, 635/667 nm fluorescence, primary screen (AID 1142).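 Further: fluorescence read at 667 nm with signal to noise per printed feature.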 Particulars: 635 nm fluorescence, higher = more signal.
Experiment [2] is described as follows: ATP-based viability of Huh7 replicon cells – cell-based, CellTiter-Glo luminescence, basal, 48 h, cytotoxicity control for HCV replication inhibitor project, primary screen (AID 1143).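 Further: Huh7 hepatoma cells carrying a hepatitis C replication reporter with no stimulus; test concentration not given here.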 To be noted: higher = more signal, called active from +8 up or from −8 down. (In general: Replicon systems follow genome replication, usually without infectious particles.)
Experiment [3] in a line: basal CRE-LacZ reporter activity in PC12 – cell-based, unstimulated, primary screen (AID 1145). To be noted: no forskolin, luminescence, 4.5 h, higher = more signal, called active from +8 up or from −8 down.
Experiment [4] is described as follows: forskolin-driven CRE-LacZ activity in PC12 – cell-based, CRE-LacZ reporter, forskolin-stimulated, primary screen (AID 1146).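 Further: PC12 cells with 6xCRE LacZ reporter stimulated by forskolin 10 µM; beta-galactosidase reporter signal reflecting CREB driven transcription.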 To be noted: luminescence, 4.5 h, higher = more signal, called active from +8 up or from −8 down.
In experiment [5] the target is Streptavidin (Streptomyces avidinii) (UniProt P22629). As to the kind of experiment: compounds binding control protein streptavidin – biophysical, small-molecule microarray, 635/667 nm fluorescence, artefact control for SMM compound annotation, primary screen (AID 1147).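 Further: signal reflects streptavidin binding to arrayed compounds as a control protein.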 To be noted: higher = more signal.
Experiment [6] can be described thus: probe aInhba binding on compound microarray – biochemical, small-molecule microarray, 635/667 nm fluorescence, primary screen (AID 1148).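 Further: score merges 667nm spot fluorescence with signal-to-noise for antibody binding to printed compounds.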 Particulars: higher = more signal.
The target of experiment [7] is Torsin-1A (Homo sapiens) (UniProt O14656). As to the kind of experiment: TOR1A wild-type binding on microarray – cell lysate, small-molecule microarray, lysate, 635/667 nm, primary screen (AID 1149). Particulars: COS7 hTOR1A-WT lysate, 635 nm fluorescence, higher = more signal.
For experiment [8] the target is unchanged. Briefly: torsin A mutant lysate binding on microarrays – cell lysate, small-molecule microarray, COS7 lysate, 635/667 nm fluorescence, primary screen (AID 1150).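 Further: score pools 667 nm emission and signal to noise measuring lysate protein binding.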 Particulars: COS7 hTOR1A mutant lysate, 635 nm fluorescence, higher = more signal.
Experiment [9] deals with Sonic hedgehog protein (Shh). Briefly: Sonic hedgehog microarray binding compounds – biochemical, small-molecule microarray, 635/667 nm fluorescence, primary screen (AID 1151).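 Further: Shh protein binding to compounds spotted on small-molecule microarray slides; score combines spot fluorescence intensity with signal-to-noise across triplicate slides.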 Particulars: 635 nm fluorescence, higher = more signal.
The nature of experiment [10]: optical density shifts of acrAB sulA E. coli – strain DRC41, OD650, 48 h, E. coli filamentation inducer project, primary screen (AID 1152).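 Further: E. coli MC1000 strain DRC41 lacking acrAB efflux pump and sulA.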 Particulars: higher = more signal, called active from +8 up or from −8 down.
Experiment [11] can be described thus: probe aLefty1 binding on compound microarray – biochemical, small-molecule microarray, 635/667 nm fluorescence, primary screen (AID 1153).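 Further: score merges spot fluorescence with signal-to-noise ratio from the scanned slide images.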 To be noted: higher = more signal.
Experiment [12] is described as follows: plasmodial surface anion channel blockers, osmotic lysis – cell-based, P. falciparum Indochina, OD700, 1 h, primary screen (AID 1154). Particulars: P. falciparum Indochina infected RBC osmotic lysis, higher = more signal, called active from +8 up or from −8 down.
Experiment [13] can be described thus: plasmodial surface anion channel blockers, osmotic lysis – cell-based, P. falciparum Indochina, OD700, 2 h, primary screen (AID 1155).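 Further: lysis reports solute entry through the parasite surface anion channel PSAC.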 To be noted: P. falciparum Indochina infected erythrocytes, higher = more signal, called active from +8 up or from −8 down.
Experiment [14] can be described thus: changes in parasitized red cell lysis, either direction – P. falciparum Indochina, OD700, 3 h, PSAC antagonist project, primary screen (AID 1156). To be noted: P. falciparum-infected erythrocytes, osmotic lysis, higher = more signal, called active from +8 up or from −8 down.
A short description of experiment [15]: plasmodial surface anion channel blockers, osmotic lysis – cell-based, P. falciparum Indochina, OD700, 18 h, primary screen (AID 1157). Particulars: P. falciparum Indochina infected erythrocytes, osmotic lysis OD700, 18 h; higher = more signal, called active from +8 up or from −8 down.
Experiment [16] is described as follows: S6 kinase pathway phospho-S6 level changes – cell-based, A549, cytoblot, luminescence, serum-stimulated, primary screen (AID 1158).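 Further: serum-stimulated A549 lung adenocarcinoma cells; signal is phosphorylated S6 detected by cytoblot immunostaining with HRP secondary.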 To be noted: 5 h, higher = more signal.
The target of experiment [17] is NADPH oxidase 2 (Homo sapiens) (UniProt P04839). As to the kind of experiment: compounds shifting NOX2 Amplex Red fluorescence – cell-based, HEK293-NOX2, PMA-stimulated, NOX inhibitor project, primary screen (AID 1159). Further: test concentration not given here. To be noted: 45 min, higher = more signal, called active from +8 up or from −8 down.
In experiment [18] the target is NADPH oxidase 4 (Homo sapiens) (UniProt Q9NPH5). Briefly: compounds shifting NOX4 Amplex Red fluorescence – cell-based, HEK293-NOX4, tetracycline-induced, NOX inhibitor project, primary screen (AID 1160). Particulars: HEK293-NOX4, Amplex Red H2O2 fluorescence, 45 min; higher = more signal, called active from +8 up or from −8 down.
Experiment [19] concerns the target NADPH oxidase 5 (Homo sapiens) (UniProt Q96PH1). As to the kind of experiment: compounds shifting NOX5 Amplex Red fluorescence – cell-based, HEK293-NOX5, NOX inhibitor project, primary screen (AID 1161). Particulars: HEK293-NOX5, ionomycin, 45 min, higher = more signal.

Sequence of Torsin-1A (Homo sapiens) (O14656 whole entry, looked up): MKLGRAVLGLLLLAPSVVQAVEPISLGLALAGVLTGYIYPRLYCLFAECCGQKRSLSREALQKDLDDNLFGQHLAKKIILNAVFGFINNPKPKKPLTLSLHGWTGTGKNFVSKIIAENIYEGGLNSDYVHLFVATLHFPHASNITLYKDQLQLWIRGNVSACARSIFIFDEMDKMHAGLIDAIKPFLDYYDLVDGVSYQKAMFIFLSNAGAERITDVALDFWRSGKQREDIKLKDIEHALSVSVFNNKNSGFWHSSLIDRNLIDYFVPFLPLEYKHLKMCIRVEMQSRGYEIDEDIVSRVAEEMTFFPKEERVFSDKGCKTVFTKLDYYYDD
Sequence of Streptavidin (Streptomyces avidinii) (P22629 whole entry, looked up): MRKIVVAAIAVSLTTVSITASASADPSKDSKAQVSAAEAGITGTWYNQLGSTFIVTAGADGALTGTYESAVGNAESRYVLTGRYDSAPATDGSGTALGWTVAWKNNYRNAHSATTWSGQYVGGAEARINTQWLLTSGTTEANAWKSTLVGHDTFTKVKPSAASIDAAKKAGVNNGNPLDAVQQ
Sequence of NADPH oxidase 5 (Homo sapiens) (Q96PH1 whole entry, looked up): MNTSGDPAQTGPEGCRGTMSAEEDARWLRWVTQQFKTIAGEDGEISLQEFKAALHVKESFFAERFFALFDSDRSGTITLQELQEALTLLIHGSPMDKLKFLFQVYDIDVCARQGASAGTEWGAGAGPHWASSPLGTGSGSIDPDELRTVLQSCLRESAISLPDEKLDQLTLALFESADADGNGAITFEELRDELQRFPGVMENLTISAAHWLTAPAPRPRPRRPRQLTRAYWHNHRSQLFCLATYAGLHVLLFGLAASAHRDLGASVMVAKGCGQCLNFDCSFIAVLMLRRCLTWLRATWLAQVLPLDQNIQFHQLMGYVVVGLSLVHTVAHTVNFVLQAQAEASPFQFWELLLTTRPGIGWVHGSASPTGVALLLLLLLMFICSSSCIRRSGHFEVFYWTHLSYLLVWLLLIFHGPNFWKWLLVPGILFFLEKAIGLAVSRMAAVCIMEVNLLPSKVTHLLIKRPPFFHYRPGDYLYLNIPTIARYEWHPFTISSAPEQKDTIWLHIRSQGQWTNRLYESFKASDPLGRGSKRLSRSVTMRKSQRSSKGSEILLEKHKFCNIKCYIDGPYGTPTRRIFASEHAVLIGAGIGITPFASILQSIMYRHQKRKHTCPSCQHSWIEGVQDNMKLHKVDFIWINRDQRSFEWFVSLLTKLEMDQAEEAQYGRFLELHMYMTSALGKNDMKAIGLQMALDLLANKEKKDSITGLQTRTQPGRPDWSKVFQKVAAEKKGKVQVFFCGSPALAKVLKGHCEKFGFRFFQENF
Sequence of NADPH oxidase 4 (Homo sapiens) (Q9NPH5 whole entry, looked up): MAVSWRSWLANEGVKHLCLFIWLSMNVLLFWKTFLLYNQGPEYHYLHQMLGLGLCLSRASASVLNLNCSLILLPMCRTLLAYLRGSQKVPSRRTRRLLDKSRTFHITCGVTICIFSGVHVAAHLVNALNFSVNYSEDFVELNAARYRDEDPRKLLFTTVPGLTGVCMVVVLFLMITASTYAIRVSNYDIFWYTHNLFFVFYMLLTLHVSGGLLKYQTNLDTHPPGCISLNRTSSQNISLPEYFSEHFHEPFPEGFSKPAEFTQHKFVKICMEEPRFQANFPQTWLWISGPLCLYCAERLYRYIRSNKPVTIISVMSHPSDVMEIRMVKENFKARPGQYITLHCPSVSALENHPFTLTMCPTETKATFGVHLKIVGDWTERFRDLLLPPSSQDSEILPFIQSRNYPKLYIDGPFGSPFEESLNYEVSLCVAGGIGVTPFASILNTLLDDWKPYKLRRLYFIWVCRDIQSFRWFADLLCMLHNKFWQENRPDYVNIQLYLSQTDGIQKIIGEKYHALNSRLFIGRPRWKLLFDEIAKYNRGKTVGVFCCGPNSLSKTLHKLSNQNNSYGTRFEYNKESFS
Sequence of NADPH oxidase 2 (Homo sapiens) (P04839 whole entry, looked up): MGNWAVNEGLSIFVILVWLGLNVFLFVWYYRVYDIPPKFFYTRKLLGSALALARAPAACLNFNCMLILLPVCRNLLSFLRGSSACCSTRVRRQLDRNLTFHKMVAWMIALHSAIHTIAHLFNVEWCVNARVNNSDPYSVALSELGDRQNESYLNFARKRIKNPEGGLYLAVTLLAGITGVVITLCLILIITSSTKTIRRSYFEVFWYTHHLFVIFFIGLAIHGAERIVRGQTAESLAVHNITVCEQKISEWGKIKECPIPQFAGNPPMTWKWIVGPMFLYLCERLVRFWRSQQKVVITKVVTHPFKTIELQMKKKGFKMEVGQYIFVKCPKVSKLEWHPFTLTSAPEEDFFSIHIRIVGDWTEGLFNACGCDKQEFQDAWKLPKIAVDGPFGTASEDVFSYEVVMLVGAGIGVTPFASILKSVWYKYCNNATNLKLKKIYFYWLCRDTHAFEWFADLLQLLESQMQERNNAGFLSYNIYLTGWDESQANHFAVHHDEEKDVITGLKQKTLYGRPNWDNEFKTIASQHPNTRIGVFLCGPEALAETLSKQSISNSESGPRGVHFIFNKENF

Turning to `O=C1O[C@@H](c2ccccc2)[C@@H](c2ccccc2)N2[C@@H](c3ccc(O)cc3)[C@]3(C(=O)Nc4ccccc43)[C@@H](C(=O)N3CCN(c4ncccn4)CC3)[C@H]12`, the composite z-score was -0.0063 in [1]; -0.6 in experiment [5]; -0.178 in experiment [6]; 0.828 in experiment [7]; 0.232 in experiment [8]; -0.0193 in experiment [9]. In addition, in experiment [11], the composite z-score was -0.263. The z-score is -5 (inactive) in experiment [2]; -0.815 (inactive) in [3]; -0.245 (inactive) in experiment [4]; 3.11 (inactive) in experiment [10]; 2.76 (inactive) in [12]; -0.363 (inactive) in [13]. For the same molecule, the z-score in [14] was 0.541 (inactive); in [15], -1.54 (inactive); in experiment [16], 2.51; in [17], 0.142 (inactive); in [18], -0.0244 (inactive); in experiment [19] it was 1.51.

On to `C=CCc1cccc([C@@H]2[C@@H](C)CC[C@H]3C(=O)N4[C@H](c5cccc(CC=C)c5)[C@@H](C)CC[C@H]4C(=O)N23)c1`, for which the composite z-score stood at 0.205 in experiment [1]; 0.898 in experiment [5]; 0.0968 in experiment [6]; 0.392 in [7]; 0.203 in experiment [8]; 0.946 in [9]. This molecule gave a composite z-score in experiment [11] of 0.142. The z-score in experiment [2] is -3.75 (inactive); in experiment [3], 3.64 (inactive); in experiment [4] it was -0.353 (inactive); in [10] it was 0.0258 (inactive); in experiment [12], 5.32 (inactive); in experiment [13] it was 1.46 (inactive). For the same molecule, the z-score is 2.14 (inactive) in experiment [14]; 0.738 (inactive) in experiment [15]; -0.0433 in experiment [16]; -0.23 (inactive) in experiment [17]; -0.0735 (inactive) in experiment [18]; -1.48 in experiment [19].

For `C=C(/C(=C/C[C@@H](OC(=O)c1ccncc1)c1ccc(CO)o1)c1cnc2ccccc2c1)C(C)C`, the composite z-score is 0.117 in experiment [1]; 1.72 in experiment [5]; 0.0464 in experiment [6]; 0.165 in [7]; 0.475 in experiment [8]; 1.15 in [9]. This molecule had a composite z-score in experiment [11] of 0.0248. The z-score in [2] was -1.35 (inactive); in experiment [3] it was 2.21 (inactive); in [4] it was -0.42 (inactive); in [10] it was 0.767 (inactive); in experiment [12] it was 4.66 (inactive); in [13] it was 0.231 (inactive). The z-score was 0.633 (inactive) in [14]; -0.0835 (inactive) in experiment [15]; -0.191 in [16]; 0.588 (inactive) in experiment [17]; -0.649 (inactive) in [18]; -1.08 in [19].

Turning to `O=C1O[C@@H](c2ccccc2)[C@@H](c2ccccc2)N2[C@@H](c3ccccc3OCCO)[C@]3(C(=O)Nc4ccc(C#CC5=CCCCC5)cc43)[C@@H](C(=O)O)[C@H]12`, the composite z-score in experiment [1] was 0.26; in [5], 0.841; in experiment [6] it was -0.0006; in [7], 0.13; in [8], 0.261; in [9], 0.195. Moreover, in experiment [11], the composite z-score stood at 0.19. Also, the z-score was -4.37 (inactive) in experiment [2]; 0.245 (inactive) in experiment [3]; 13.7 (active) in experiment [4]; 1.72 (inactive) in experiment [10]; -1.69 (inactive) in [12]; -2.47 (inactive) in experiment [13]. Also, the z-score is -13.4 (active) in experiment [14]; -2.89 (inactive) in experiment [15]; 0.661 in experiment [16]; 2.26 (inactive) in experiment [17]; -2.11 (inactive) in experiment [18]; -2.75 in [19].

Consider `[N-]=[N+]=NCc1ccccc1C[C@@]1(C(=O)N2CCOCC2)N=C(c2ccc(OCCCO)cc2)O[C@@H]1c1ccccc1N=[N+]=[N-]`, for which the composite z-score in [1] was determined as 0.994; in experiment [5] it was 1.43; in [6], 0.421; in [7], 0.783; in experiment [8], 0.987; in experiment [9] it was 0.144. The same molecule came in with a composite z-score in experiment [11] of 1.1. Further, the z-score in experiment [2] was -3.63 (inactive); in experiment [3] it was 0.218 (inactive); in experiment [4], -1.23 (inactive); in experiment [10], 0.664 (inactive); in [12], 30.5 (active); in [13], 27.7 (active). For the same molecule, the z-score in [14] was 2.82 (inactive); in experiment [15], 7.87 (inactive); in experiment [16], 1.36; in experiment [17] it was -1.49 (inactive); in experiment [18] it was 0.897 (inactive); in experiment [19], -0.107.

With `O=C(NCc1ccccc1)[C@@]1(CCS(=O)(=O)c2ccccc2)COC(c2ccc(OCCCO)cc2)=N1`, the composite z-score was 0.23 in experiment [1]; 2 in experiment [5]; 0.281 in experiment [6]; 0.911 in experiment [7]; 0.576 in [8]; 0.331 in [9]. In experiment [11], this molecule registered a composite z-score of 0.715. Further, the z-score in [2] is -3.07 (inactive); in experiment [3], -0.137 (inactive); in [4], -2.67 (inactive); in [10], 2.13 (inactive); in [12], 30.4 (active); in [13], 25.8 (active). The z-score in experiment [14] was 3.7 (inactive); in experiment [15] it was 5.53 (inactive); in experiment [16] it was 2.54; in [17], -2.26 (inactive); in [18], -0.0883 (inactive); in experiment [19], -2.24.

For `COc1cccc([C@@H]2[C@@H](C)CC[C@H]3C(=O)N(C)[C@@H](C(C)C)C(=O)N23)c1`, the composite z-score in experiment [1] was 0.0537; in experiment [5], 0.398; in experiment [6], -0.0523; in [7] it was 0.798; in experiment [8] it was 0.101; in [9], 0.39. For the same molecule, in [11], the composite z-score is -0.193. Besides, the z-score in [2] was -0.205 (inactive); in experiment [3], 2.9 (inactive); in [4] it was -0.762 (inactive); in experiment [10], 1.1 (inactive); in [12] it was -0.147 (inactive); in [13], 0.651 (inactive). The z-score in experiment [14] is -0.355 (inactive); in experiment [15], -0.0201 (inactive); in [16] it was 0.423; in experiment [17], 0.226 (inactive); in experiment [18] it was 0.0929 (inactive); in experiment [19], 0.265.

For `CO[C@H]1COC(=O)[C@H](C)NC(=O)CC=C[C@@H](C)[C@H](NS(=O)(=O)c2ccc(C)cc2)COC(=O)[C@@H](OCc2ccccc2)C=C[C@@H]1C`, the composite z-score in experiment [1] is 0.0746; in [5], -0.25; in experiment [6], -0.261; in [7] it was 0.196; in experiment [8], 0.316; in experiment [9], 0.96. The molecule further displayed a composite z-score in [11] of -0.303. The z-score was 0.0974 (inactive) in [2]; 1.06 (inactive) in [3]; -0.594 (inactive) in [4]; 0.117 (inactive) in [10]; 0.655 (inactive) in experiment [12]; 0.637 (inactive) in experiment [13]. The z-score in experiment [14] is 0.416 (inactive); in experiment [15], -0.14 (inactive); in experiment [16] it was 0.215; in experiment [17], 1.4 (inactive); in experiment [18], 0.815 (inactive); in experiment [19], 0.2.

Take `CO[C@@H]1COC(=O)[C@H](C)NC(=O)CC=C[C@@H](C)[C@H](OC)COC(=O)[C@H](C)NC(=O)CC=C[C@H]1C`: the composite z-score in [1] was 0.151; in experiment [5] it was 1.17; in [6], 0.0659; in experiment [7], 0.678; in experiment [8], -0.0045; in experiment [9], 0.622. In experiment [11], this molecule came in with a composite z-score of -0.0984. For the same molecule, the z-score is -0.164 (inactive) in [2]; -0.205 (inactive) in [3]; -0.759 (inactive) in [4]; 1.02 (inactive) in experiment [10]; 0.174 (inactive) in experiment [12]; 0.551 (inactive) in experiment [13]. Moreover, the z-score is 0.0076 (inactive) in experiment [14]; 0.108 (inactive) in experiment [15]; 0.298 in experiment [16]; 0.319 (inactive) in experiment [17]; 0.114 (inactive) in experiment [18]; 0.976 in experiment [19].
